Assay results as given in PubChem BioAssay AID799 (SRMLSC, 2007).
Out of some 140,000 compounds screened, about 840 (0.6%) were called active.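 How the source made its calls: active means viability gain under doxorubicin at or above a set limit, the compound median plus 3 SD (cut at about 4.7% in these data); inactive means the rest.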 The entries come from a sample that favours actives as a whole.

Test: protection of MRP-1-high cells against doxorubicin toxicity – H69AR cells, CellTiter-Glo, MRP-1 activator project, primary screen (AID 799);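 further: MRP-1 overexpressing cells given doxorubicin 25 µM after compound pretreatment; 18-22 h compound pretreatment then 72 h with doxorubicin before readout; 0% = doxorubicin-only wells and 100% = vehicle-treated cells without doxorubicin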
Settings: viability rescue, at 10 µM, stronger effect = higher value
For Cc1cccc(NC(=O)CSc2nc3c(c(=O)[nH]2)CCCC3)c1C, the viability increase was -0.17% (inactive). In the case of CCC1(C)Cc2c(sc3[nH]c(=S)n(Cc4ccccc4)c(=O)c23)CO1 (stereo not given), the viability increase is reported as -3.87% (inactive). For COc1ccc(-n2ncc3c(N4CCCc5ccccc54)ncnc32)cc1, the viability increase was 10.8% (active). For N#CC1(NC(=O)COc2ccc3oc4ccccc4c3c2)CCCCC1, the viability increase was 0% (inactive). For Cc1cc(C(=O)N/N=C/c2cc([N+](=O)[O-])cc(C)c2O)n[nH]1, the viability increase was 5.47% (active). For CCC1CCCCN1C(=S)Nc1ccc(SC(F)F)cc1 (stereo not given), the viability increase was 1.82% (inactive). In the case of Cc1ccc(S(=O)(=O)Nc2ccc3ncccc3c2)cc1, the viability increase is reported as 5.23% (active). With Cc1ccc(C)c(NS(=O)(=O)c2ccc(OCC(=O)NCc3cccnc3)cc2)c1 the viability increase was -4.52% (inactive). In the case of CCN(CC)CCNCc1ccc(OCc2ccc(Cl)nc2)c(OC)c1, the viability increase is reported as 1.21% (inactive). For C/C(=N\NC(=S)NCc1ccccc1)c1ccc(Cl)cc1, the viability increase was -2.64% (inactive). In the case of O=C1N/C(=C/c2cccn2-c2ccccc2)C(=O)N1c1cccc(Cl)c1, the viability increase is reported as -0.22% (inactive). With CC1CCN(C(=O)c2ccc(CSc3ccc(Cl)cc3)cc2)CC1 the viability increase was -2.43% (inactive). For COC(=O)N/N=C/c1ccc(-c2ccc(Cl)c(Cl)c2)o1, the viability increase was 9.18% (active). With Cc1ccc(C(=O)NC(C)c2ccccc2)cc1Br (stereo not given) the viability increase was 2.53% (inactive). With O=C(/C=C/c1ccccc1)Nc1nnc(SCC(=O)c2ccc3ccccc3c2)s1 the viability increase was -5.32% (inactive). In the case of Cc1ccc(NC(=O)c2cccs2)cc1S(=O)(=O)N(C)C, the viability increase is reported as -1.25% (inactive). With COc1cc(C(=S)NC2CCCCC2)ccc1O the viability increase was -2.71% (inactive). In the case of N/C(=N\OC(=O)N1c2ccccc2Sc2ccccc21)c1ccc(Br)cc1, the viability increase is reported as -2.4% (inactive). For CCOc1ccc(OCC)c(-c2c(=O)n(OCc3ccc(Cl)cc3)c3ccccc3[n+]2[O-])c1, the viability increase was 7.22% (active). With Cc1ccc(S(=O)(=O)N(Cc2ccc(Cl)cc2)c2ccccc2C(=O)NCc2cccnc2)cc1 the viability increase was -2.38% (inactive). With O=C(Cn1nnc(-c2ccccc2)n1)N/N=C/c1ccc(-c2ccc(Cl)cc2)o1 the viability increase was -1.7% (inactive). With O=C(CSCc1ccc(Cl)cc1)N1CCN(Cc2ccc3c(c2)OCO3)CC1 the viability increase was 5.45% (active). With COc1cc(Cl)c(C)cc1NC(=O)COC(=O)c1cc(SC)ccc1Cl the viability increase was -0.15% (inactive). With CN1/C(=C\C(=O)c2oc3ccccc3c2N)C(C)(C)c2ccccc21 the viability increase was 5.19% (active). In the case of Cc1cccc(C)c1-n1c(C)cc(/C=C2\C(=O)NN(c3ccccc3)C2=O)c1C, the viability increase is reported as 7.89% (active). For C/C(=N/NC(=O)CSc1ccccn1)c1ccc([N+](=O)[O-])cc1, the viability increase was 5.38% (active). In the case of COc1cccc(/C=N/Nc2ncc(C(F)(F)F)cc2Cl)c1O, the viability increase is reported as -4.98% (inactive). In the case of CCC1(C)Cc2c(sc3nnn(CC(=O)Nc4ccc(Cl)cc4)c(=O)c23)CO1 (stereo not given), the viability increase is reported as 9.27% (active). For COc1ccc(C2CC(c3cccs3)=NN2C(=O)COC(=O)c2cc3ccccc3cc2O)cc1OC (stereo not given), the viability increase was -0.45% (inactive). In the case of C/C(=N\NS(=O)(=O)c1ccc(Cl)cc1)c1ccc(NC(=O)c2ccco2)cc1, the viability increase is reported as -2.49% (inactive). In the case of Cc1ccc(C(=O)Cc2nnc(C)s2)cc1, the viability increase is reported as -2.89% (inactive). For COc1cccc(/C=N\NC(=O)C2=NNC(=O)C2C)c1O (stereo not given), the viability increase was 8.24% (active). In the case of Cc1ccc(CC2S/C(=C(/C#N)C(=O)N3CCOCC3)N(c3ccccc3)C2=O)cc1 (stereo not given), the viability increase is reported as 7.14% (active). With CN(Cc1cccs1)C(=O)Cc1c[nH]c2ccccc12 the viability increase was -2.21% (inactive). For CN(C)CCCNC(=S)NCc1ccc(Cl)cc1, the viability increase was -0.81% (inactive). With Cc1ccc(CN2C(=O)N/C(=C/c3cc(C)n(-c4ccccn4)c3C)C2=O)cc1 the viability increase was 2.22% (inactive). In the case of Cc1cc(/C=C2/NC(=O)NC2=O)c(C)n1-c1cccnc1, the viability increase is reported as -1.48% (inactive). For COc1cc(C2C(N3C(=O)c4ccccc4C3=O)C(=O)N2c2ccc(C)c(C)c2)cc(OC)c1OC (stereo not given), the viability increase was -3.6% (inactive). In the case of Cc1nnnn1/C(=C\c1ccccc1)C(=O)OCC(=O)N1CC2(C)CC1CC(C)(C)C2 (stereo not given), the viability increase is reported as -4.97% (inactive). For Cc1ccccc1-n1c(C)cc(/C=C2\NC(=O)NC2=O)c1C, the viability increase was -4.81% (inactive). In the case of O=C(CSc1nc2ccccc2[nH]1)N/N=C/C=C\c1ccccc1[N+](=O)[O-], the viability increase is reported as -1.58% (inactive). With CCOC(=O)C(NC(=O)CC(C)C)(Nc1sc2c(c1C(N)=O)CCCC2)C(F)(F)F (stereo not given) the viability increase was -2.1% (inactive). For O=C(Nc1ccccc1)c1ccc2c(c1)OCO2, the viability increase was -0.11% (inactive). In the case of O=C(Cc1ccccc1)Nc1cccc(C(=O)N/N=C/c2ccco2)c1, the viability increase is reported as -0.32% (inactive). With CC1CCN(C(=O)c2ccc(S(=O)(=O)Cc3cc(F)ccc3F)c([N+](=O)[O-])c2)CC1 the viability increase was -4.87% (inactive). With COc1ccc2nc(Nc3nc4ccc(NC(C)=O)cc4s3)sc2c1 the viability increase was -4.94% (inactive). In the case of O=C(NCc1ccco1)C1CCCN(S(=O)(=O)c2cnc[nH]2)C1 (stereo not given), the viability increase is reported as -1.18% (inactive). With CCOC(=O)NC(=O)CSc1nnc(SCCC(=O)O)s1 the viability increase was 1.73% (inactive). With Cc1ccc(C2C3=C(Nc4[nH]n(-c5ccccc5)c(=O)c42)c2ccccc2C3=O)cc1 (stereo not given) the viability increase was -0.43% (inactive). With O=c1cc(CN2CCN(S(=O)(=O)/C=C/c3ccccc3)CC2)c2ccc(O)cc2o1 the viability increase was -2.59% (inactive). With COc1ccc(-n2ncc3c(N4CCc5ccccc54)ncnc32)cc1 the viability increase was -1.22% (inactive). In the case of COc1cc2c(cc1/C=C1/NC(=O)N(c3ccccc3)C1=O)OCO2, the viability increase is reported as 0.58% (inactive). With COc1ccc([N+](=O)[O-])cc1NC(=O)CCc1ccccc1 the viability increase was -1.62% (inactive). With Cc1cc(NC(=O)CCC2COc3ccccc3O2)no1 (stereo not given) the viability increase was 0% (inactive). In the case of CC(C)(C)NC(=O)COC(=O)c1cc(Br)ccc1Cl, the viability increase is reported as 1.61% (inactive). In the case of CCn1c2ccccc2c2cc(NC(=O)COC(=O)c3ccccc3Br)ccc21, the viability increase is reported as -1.59% (inactive). For COc1ccc(N2CCN(Cc3cc(=O)oc4ccc5ccccc5c34)CC2)cc1, the viability increase was -1.38% (inactive). In the case of CCn1cc(/C=C2/SC(=S)NC2=O)c(C)n1, the viability increase is reported as -3.74% (inactive). For CC(=O)Cc1nsc(NC(=O)c2ccc(COc3ccc(C)cc3)o2)n1, the viability increase was -0.06% (inactive). With C=CCNc1nc(C)nc(OC)n1 the viability increase was 0.38% (inactive). In the case of O=C(O)c1cccc(N=NN2CCCCCC2)c1, the viability increase is reported as -1.92% (inactive). In the case of COc1cccc(C2SCC(=O)N2c2cccc(C)c2)c1OC (stereo not given), the viability increase is reported as -1.69% (inactive). For COc1ccc([N+](=O)[O-])cc1NC(=O)COC(=O)/C=C/c1ccco1, the viability increase was 7.08% (active). In the case of COc1ccc(OC)c(-c2c(=O)n(OCc3ccccc3Br)c3ccccc3[n+]2[O-])c1, the viability increase is reported as -1.16% (inactive). With CC(C)(C)NC(=O)C(=O)NCc1ccncc1 the viability increase was -2.66% (inactive). With O=C(N/N=C\c1ccc(-c2ccc(Cl)c(Cl)c2)o1)C(=O)N1CCCC1 the viability increase was 1.06% (inactive). With CC(C)CNC(=O)C(=O)Nc1ccc(N(C)C)cc1 the viability increase was 0% (inactive). With CCn1c(SCC(=O)Nc2ccc(C)cc2)nc2nc3c(cc2c1=O)CCCC3 the viability increase was 0.07% (inactive). In the case of Cc1ccc(-n2[nH]c(C)c(/C=N/NC(=O)c3cccc([N+](=O)[O-])c3)c2=O)cc1C, the viability increase is reported as -4.06% (inactive). For CSCC[C@H](NC(=O)OC(C)(C)C)C(=O)N/N=C/c1cc2ccc(C)cc2nc1Cl, the viability increase was -3.12% (inactive). For CCn1c(NC(=O)c2nn(C)cc2Br)nc2ccccc21, the viability increase was -2.46% (inactive). In the case of Cc1cccc(OCc2ccc(C(=O)Nc3ccc(F)cc3)cc2)c1, the viability increase is reported as 4.9% (active). With CC(C)c1nnc(NC(=O)C2CCCN2S(=O)(=O)c2ccc(Cl)cc2)s1 (stereo not given) the viability increase was -0.99% (inactive). With COc1ccc(OCC(O)CNC(=O)Nc2ccc(Cl)cc2)cc1 (stereo not given) the viability increase was 2.65% (inactive). In the case of O=C(NCC(F)(F)F)Nc1nnc(C(F)(F)F)s1, the viability increase is reported as 7.12% (active). With N=C(N)SCc1cccc2ccccc12 the viability increase was 8.11% (active). In the case of S=C(NCCc1ccccc1)NCc1ccccc1Cl, the viability increase is reported as -1.54% (inactive). With CC(=O)NC1C(OCc2ccccc2)OC(COC(C)=O)C(OC(C)=O)C1OC(C)=O (stereo not given) the viability increase was -1.54% (inactive). In the case of CN(C(=O)c1c(Cl)cnn1C)C12CC3CC(CC(C3)C1)C2, the viability increase is reported as -1.48% (inactive). For CC(C)CN(C(=O)CN1CCN(S(=O)(=O)c2ccccc2)CC1)c1c(N)n(CC(C)C)c(=O)[nH]c1=O, the viability increase was 0.86% (inactive). With CC(C)(C)c1ccc(C(=O)NCc2nnc(SCC(=O)N3CCCc4ccccc43)n2-c2ccccc2)cc1 the viability increase was -0.43% (inactive). In the case of COC(=O)c1onc(-c2c(OC)cc(OC)cc2OC)c1C(=O)OC, the viability increase is reported as 1.1% (inactive). For O=C1[C@@H]2C(Cc3ccc(O)cc3)NC3(C(=O)Nc4ccc(F)cc43)[C@@H]2C(=O)N1c1ccc(F)cc1 (stereo not given in full), the viability increase was 5.18% (active). For COc1cc(NC(=S)NCCSc2ccc(C)cc2)cc(OC)c1, the viability increase was -3.24% (inactive). With CCCCOc1ccc(C(=O)N/C(=C/C=C/c2ccccc2)C(=O)N2CCOCC2)cc1 the viability increase was -4.14% (inactive). In the case of Cc1[nH]c2ccccc2c1/C=N\NC(=O)Cn1nnc(-c2ccccc2)n1, the viability increase is reported as 3.22% (inactive). For N=c1n(CCc2ccccc2)c2ccccc2n1Cc1ccccc1F, the viability increase was -4.33% (inactive). With Cc1nnc(-c2ccc(Oc3ccc(C)c(C)c3)c([N+](=O)[O-])c2)o1 the viability increase was -1.23% (inactive). In the case of Cc1ccc(CSCC(N)C(=O)O)cc1 (stereo not given), the viability increase is reported as 1.44% (inactive). With CS(=O)(=O)N(CC(=O)N1CCN(Cc2ccc3c(c2)OCO3)CC1)c1ccc2c(c1)OCO2 the viability increase was -1.42% (inactive). In the case of CCOc1ccc(/C=N/OCC(=O)NCc2cccs2)cc1, the viability increase is reported as 0% (inactive). For Cc1c(CCO)sc[n+]1CC(=O)OC12CC3CC(CC(C3)C1)C2, the viability increase was -0.72% (inactive). In the case of CC(C)(C)NC(=O)c1cccc(NC(=O)Cc2ccc(Br)cc2)c1, the viability increase is reported as 5.31% (active). For CC(=O)Nc1ccn(Cc2c(F)cccc2Cl)n1, the viability increase was -1.03% (inactive). In the case of COc1ccc(NS(=O)(=O)c2ccc(NC(=O)C(C)(C(F)(F)F)C(F)(F)F)cc2)nn1, the viability increase is reported as -0.72% (inactive).
